# Assay results reported in the supplement of paper PMC4022240.
# ± gives the standard deviation.
# T1: HaloTag-ATRX ADD domain (163-292)
# T1 chain: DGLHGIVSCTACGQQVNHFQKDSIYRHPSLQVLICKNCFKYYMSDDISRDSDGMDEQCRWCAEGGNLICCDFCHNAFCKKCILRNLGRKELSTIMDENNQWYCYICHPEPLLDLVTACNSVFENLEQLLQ
# B1: Unmod H4 variant I Q G I T K P A I R R L A (peptide)
# chain: IQGITKPAIRRLA
# B2: Unmod H3 variant A I H A K R V T I M P K D (peptide)
# chain: AIHAKRVTIMPKD
# B3: Unmod H4 variant G K G G A K R H R K V L R (peptide)
# chain: GKGGAKRHRKVLR
# B4: Unmod H4 variant G G K G L G K G G A K R H (peptide)
# chain: GGKGLGKGGAKRH
# B5: Unmod H4 variant Y E E T R G V L K V F L E (peptide)
# chain: YEETRGVLKVFLE
# B6: Unmod H4 variant K R H R K V L R D N I Q G (peptide)
# chain: KRHRKVLRDNIQG
# B7: Unmod H4 variant T Y T E H A K R K T V T A (peptide)
# chain: TYTEHAKRKTVTA
# B8: Unmod H4 variant I S G L I Y E E T R G V L (peptide)
# chain: ISGLIYEETRGVL
# B9: Unmod H4 variant V L R D N I Q G I T K P A (peptide)
# chain: VLRDNIQGITKPA
# B10: Unmod H4 variant F L E N V I R D A V T Y T (peptide)
# chain: FLENVIRDAVTYT
# B11: Unmod H4 variant G V L K V F L E N V I R D (peptide)
# chain: GVLKVFLENVIRD
# B12: Unmod H3 variant R V T I M P K D I Q L A R (peptide)
# chain: RVTIMPKDIQLAR
# B13: Unmod H4 variant A K R K T V T A M D V V Y (peptide)
# chain: AKRKTVTAMDVVY
# B14: Unmod H4 variant I R D A V T Y T E H A K R (peptide)
# chain: IRDAVTYTEHAKR
# B15: Unmod H4 variant G G V K R I S G L I Y E E (peptide)
# chain: GGVKRISGLIYEE
# B16: Unmod H4 variant S G R G K G G K G L G K G (peptide)
# chain: SGRGKGGKGLGKG
# Assays:
# Assay in all cases: peptide microarray binding signal (635 nm), min-max normalized on array (fraction of array maximum); higher = stronger binding
# [1] = molecular target: T1, HaloTag-ATRX ADD domain (163-292)
# Summary of the method: (§1)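 An Axon GenePix 4000B scanned the arrays at 635 nm for signal and at 532 nm to catch misprints. Those arrays held histone 13-mer peptide–cellulose conjugates printed in triplicate on nitrocellulose with a Cy3 tracer, blocked overnight at 4°C and probed for 1 h at 4°C with biotin-labelled HaloTag reader fusions (10 nM to 1 μM) plus streptavidin-Alexa Fluor 647 or with rabbit histone antibodies (1:10,000 to 1:2,000) plus anti-rabbit Alexa 647. Each binding signal is a triplicate-spot mean intensity, scaled min-max within its library.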
# [2] = molecular target: HaloTag-ING2 PHD (mouse Ing2 200-280)
# Summary of the method: as §1
# [3] = molecular target: anti-H3K4me3 antibody ab8580
# Summary of the method: as §1
# [4] = molecular target: anti-H3K9me3 antibody ab8898
# Summary of the method: as §1
# [5] = peptide region: Unmod H4 variant, binder concentration: 50 nM
# [6] = peptide region: Unmod H4 variant, binder concentration: 500 nM
# [7] = peptide region: Unmod H4 variant, binder concentration: 10 nM
# [8] = peptide region: Unmod H4 variant, binder concentration: 100 nM
# [9] = peptide region: Unmod H4 variant, binder concentration: 1:2,000 dilution
# [10] = peptide region: Unmod H4 variant, binder concentration: 1:10,000 dilution
# [11] = peptide region: Unmod H3 variant, binder concentration: 50 nM
# [12] = peptide region: Unmod H3 variant, binder concentration: 500 nM
# [13] = peptide region: Unmod H3 variant, binder concentration: 10 nM
# [14] = peptide region: Unmod H3 variant, binder concentration: 100 nM
# [15] = peptide region: Unmod H3 variant, binder concentration: 1:2,000 dilution
# [16] = peptide region: Unmod H3 variant, binder concentration: 1:10,000 dilution
binder,measurement,setting,value
B1,peptide microarray binding signal,[1]; [5],0.0496 ± 0.0034
same,peptide microarray binding signal,[1]; [6],0.0842 ± 0.0024
same,peptide microarray binding signal,[2]; [7],0.0565 ± 0.0092
same,peptide microarray binding signal,[2]; [8],0.119 ± 0.019
same,peptide microarray binding signal,[3]; [9],0.0125 ± 0.0012
same,peptide microarray binding signal,[3]; [10],0.0159 ± 0.0013
same,peptide microarray binding signal,[4]; [9],0.00663 ± 0.00078
same,peptide microarray binding signal,[4]; [10],0.00957 ± 0.00076
B2,peptide microarray binding signal,[1]; [11],0.00414 ± 0.00014
same,peptide microarray binding signal,[1]; [12],0.0132 ± 0.00021
same,peptide microarray binding signal,[2]; [13],0.00507 ± 0.00019
same,peptide microarray binding signal,[2]; [14],0.0196 ± 0.0021
same,peptide microarray binding signal,[3]; [15],0.000849 ± 2.3e-05
same,peptide microarray binding signal,[3]; [16],0.00211
same,peptide microarray binding signal,[4]; [15],0.000513 ± 1.3e-05
same,peptide microarray binding signal,[4]; [16],0.000692 ± 7.3e-06
B3,peptide microarray binding signal,[1]; [5],0.00508 ± 0.0001
same,peptide microarray binding signal,[1]; [6],0.0113 ± 0.00031
same,peptide microarray binding signal,[2]; [7],0.00292 ± 0.00011
same,peptide microarray binding signal,[2]; [8],0.00836 ± 0.00085
same,peptide microarray binding signal,[3]; [9],0.000472 ± 9.3e-06
same,peptide microarray binding signal,[3]; [10],0.000856 ± 1.8e-05
same,peptide microarray binding signal,[4]; [9],0.000302 ± 3.1e-06
same,peptide microarray binding signal,[4]; [10],0.00075 ± 7.9e-06
B4,peptide microarray binding signal,[1]; [5],0.00373 ± 6.8e-05
same,peptide microarray binding signal,[1]; [6],0.011 ± 0.0003
same,peptide microarray binding signal,[2]; [7],0.0132 ± 0.0071
same,peptide microarray binding signal,[2]; [8],0.0147 ± 0.00057
same,peptide microarray binding signal,[3]; [9],0.000547 ± 1.1e-05
same,peptide microarray binding signal,[3]; [10],0.00114 ± 2.3e-05
same,peptide microarray binding signal,[4]; [9],0.0003775 ± 3.7e-06
same,peptide microarray binding signal,[4]; [10],0.00075 ± 7.9e-06
B5,peptide microarray binding signal,[1]; [5],0.00188 ± 2.3e-05
same,peptide microarray binding signal,[1]; [6],0.00157
same,peptide microarray binding signal,[2]; [7],0.00197 ± 3e-05
same,peptide microarray binding signal,[2]; [8],0.001913 ± 1.9e-05
same,peptide microarray binding signal,[3]; [9],0.00123 ± 0.00021
same,peptide microarray binding signal,[3]; [10],0.000742
same,peptide microarray binding signal,[4]; [9],0.000287 ± 2.9e-06
same,peptide microarray binding signal,[4]; [10],0.000807 ± 2.5e-05
B6,peptide microarray binding signal,[1]; [5],0.00636 ± 0.00015
same,peptide microarray binding signal,[1]; [6],0.0147 ± 0.00085
same,peptide microarray binding signal,[2]; [7],0.00549 ± 9.7e-05
same,peptide microarray binding signal,[2]; [8],0.0208 ± 0.0048
same,peptide microarray binding signal,[3]; [9],0.000774 ± 7e-06
same,peptide microarray binding signal,[3]; [10],0.00114 ± 1.2e-05
same,peptide microarray binding signal,[4]; [9],0.000604 ± 4.7e-05
same,peptide microarray binding signal,[4]; [10],0.00104 ± 2.8e-05
B7,peptide microarray binding signal,[1]; [5],0.0167 ± 0.0088
same,peptide microarray binding signal,[1]; [6],0.0332 ± 0.0014
same,peptide microarray binding signal,[2]; [7],0.00901 ± 0.00035
same,peptide microarray binding signal,[2]; [8],0.0293 ± 0.0034
same,peptide microarray binding signal,[3]; [9],0.00155 ± 0.00011
same,peptide microarray binding signal,[3]; [10],0.0024 ± 0.00014
same,peptide microarray binding signal,[4]; [9],0.00104 ± 3.8e-05
same,peptide microarray binding signal,[4]; [10],0.00202 ± 8.6e-05
B8,peptide microarray binding signal,[1]; [5],0.00266 ± 3.1e-05
same,peptide microarray binding signal,[1]; [6],0.00776 ± 0.0036
same,peptide microarray binding signal,[2]; [7],0.00233 ± 7.4e-05
same,peptide microarray binding signal,[2]; [8],0.00319 ± 0.00013
same,peptide microarray binding signal,[3]; [9],0.00109 ± 5.1e-05
same,peptide microarray binding signal,[3]; [10],0.00114 ± 1.2e-05
same,peptide microarray binding signal,[4]; [9],0.0004228 ± 4.1e-06
same,peptide microarray binding signal,[4]; [10],0.000807 ± 1.5e-05
B9,peptide microarray binding signal,[1]; [5],0.0154 ± 0.00068
same,peptide microarray binding signal,[1]; [6],0.0293 ± 0.0022
same,peptide microarray binding signal,[2]; [7],0.0201 ± 0.00092
same,peptide microarray binding signal,[2]; [8],0.0672 ± 0.0023
same,peptide microarray binding signal,[3]; [9],0.0064 ± 0.00045
same,peptide microarray binding signal,[3]; [10],0.0089 ± 0.0011
same,peptide microarray binding signal,[4]; [9],0.00264 ± 0.00015
same,peptide microarray binding signal,[4]; [10],0.00323 ± 9.4e-05
B10,peptide microarray binding signal,[1]; [5],0.0144 ± 0.0008
same,peptide microarray binding signal,[1]; [6],0.0404 ± 0.01
same,peptide microarray binding signal,[2]; [7],0.00901 ± 0.0012
same,peptide microarray binding signal,[2]; [8],0.0294 ± 0.011
same,peptide microarray binding signal,[3]; [9],0.00381 ± 0.00074
same,peptide microarray binding signal,[3]; [10],0.00519 ± 0.00068
same,peptide microarray binding signal,[4]; [9],0.00331 ± 0.00056
same,peptide microarray binding signal,[4]; [10],0.0034 ± 0.00025
B11,peptide microarray binding signal,[1]; [5],0.00223 ± 6.3e-05
same,peptide microarray binding signal,[1]; [6],0.00281 ± 0.00014
same,peptide microarray binding signal,[2]; [7],0.00388 ± 0.00015
same,peptide microarray binding signal,[2]; [8],0.00269 ± 6.7e-05
same,peptide microarray binding signal,[3]; [9],0.00174 ± 0.00026
same,peptide microarray binding signal,[3]; [10],0.00097 ± 2e-05
same,peptide microarray binding signal,[4]; [9],0.00125 ± 0.00016
same,peptide microarray binding signal,[4]; [10],0.00098
B12,peptide microarray binding signal,[1]; [11],0.00552 ± 9e-05
same,peptide microarray binding signal,[1]; [12],0.0187 ± 0.001
same,peptide microarray binding signal,[2]; [13],0.0177 ± 0.00085
same,peptide microarray binding signal,[2]; [14],0.0422 ± 0.0028
same,peptide microarray binding signal,[3]; [15],0.00585 ± 0.00079
same,peptide microarray binding signal,[3]; [16],0.00782 ± 0.00068
same,peptide microarray binding signal,[4]; [15],0.00403 ± 0.00079
same,peptide microarray binding signal,[4]; [16],0.00375 ± 0.00014
B13,peptide microarray binding signal,[1]; [5],0.00693 ± 0.00037
same,peptide microarray binding signal,[1]; [6],0.0206 ± 0.0015
same,peptide microarray binding signal,[2]; [7],0.00609 ± 0.00018
same,peptide microarray binding signal,[2]; [8],0.0129 ± 0.0003
same,peptide microarray binding signal,[3]; [9],0.00104 ± 3.5e-05
same,peptide microarray binding signal,[3]; [10],0.001484 ± 1.4e-05
same,peptide microarray binding signal,[4]; [9],0.000604 ± 2e-05
same,peptide microarray binding signal,[4]; [10],0.00104 ± 1.1e-05
B14,peptide microarray binding signal,[1]; [5],0.0385 ± 0.0035
same,peptide microarray binding signal,[1]; [6],0.0711 ± 0.01
same,peptide microarray binding signal,[2]; [7],0.0251 ± 0.0019
same,peptide microarray binding signal,[2]; [8],0.0444 ± 0.0047
same,peptide microarray binding signal,[3]; [9],0.00429 ± 0.00052
same,peptide microarray binding signal,[3]; [10],0.00913 ± 0.0018
same,peptide microarray binding signal,[4]; [9],0.00497 ± 9e-05
same,peptide microarray binding signal,[4]; [10],0.00577 ± 8e-05
B15,peptide microarray binding signal,[1]; [5],0.00323 ± 0.00011
same,peptide microarray binding signal,[1]; [6],0.0107 ± 0.006
same,peptide microarray binding signal,[2]; [7],0.00507 ± 0.0008
same,peptide microarray binding signal,[2]; [8],0.0272 ± 0.027
same,peptide microarray binding signal,[3]; [9],0.000755 ± 7e-05
same,peptide microarray binding signal,[3]; [10],0.00126 ± 5.7e-05
same,peptide microarray binding signal,[4]; [9],0.000664 ± 7.4e-05
same,peptide microarray binding signal,[4]; [10],0.000923 ± 3.4e-05
B16,peptide microarray binding signal,[1]; [5],0.00426 ± 0.00016
same,peptide microarray binding signal,[1]; [6],0.009 ± 0.00081
same,peptide microarray binding signal,[2]; [7],0.00412 ± 0.00013
same,peptide microarray binding signal,[2]; [8],0.0136 ± 0.0012
same,peptide microarray binding signal,[3]; [9],0.000831 ± 3.2e-05
same,peptide microarray binding signal,[3]; [10],0.00108 ± 1.9e-05
same,peptide microarray binding signal,[4]; [9],0.000438 ± 8.5e-06
same,peptide microarray binding signal,[4]; [10],0.000692 ± 7.3e-06
